Hits are enriched below; roughly 7.7% of the tested compounds scored in any of these assays.
NOMO-1 viab: STK33 inhibitor candidate reducing NOMO-1 cell viability | NOMO-1 AML viability, CellTiter-Glo luminescence, 72 h | inhibition, % (no concentration beside the values) | hit rate 7.5% among 37,000 | AID 2330; in the data active = inhibition above about 80%; inconclusive = no clear call, values can overlap the other calls
PD-1 reverse act: reversal of PD-1 mediated T-cell inhibition | primary human CD4 T cells, PD-L1 beads, CellTiter-Glo 96 h | activation, % (concentration not given with the values) | 29,000 tested, under 10 active | AID 2316; call rule not given here;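 note: 0% = median vehicle wells and 100% = positive control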
Shh pathway inh: Sonic Hedgehog pathway inhibition. Shh-LIGHT2 Gli-luciferase reporter, 30 h. inhibition, % (test concentration not listed). hit rate 2.1% among 22,000;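 active = mean inhibition across valid replicates above about 65%, limit read from the data; inconclusive = mean under the limit, yet half or more replicates past it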;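 note: pathway switched on by Shh-conditioned medium diluted 1 in 25 in low serum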
The depositor's hits bear a star; ? = inconclusive; · = no result shown.

SMILES	NOMO-1 viab	PD-1 reverse act	Shh pathway inh
CC(=O)Nc1nonc1-c1nc2ccccc2n1Cc1cccc2ccccc12	118.3*	·	·
CCOC(=O)c1ccccc1NC(=O)C(C)Oc1ccc2c(C)cc(=O)oc2c1 (configuration not stated)	103.8*	·	·
Cc1cccc(OCC(=O)Nc2cc(-c3nc4cc(Cl)ccc4o3)ccc2C)c1	102.9*	-11.0	·
Cc1ccc(S(=O)(=O)Nc2ccc3c(c2)CC(=O)N([C@@H](C)CO)C[C@@H](C)[C@@H](CN(C)CC2CC2)O3)cc1	8.3	·	-13.5
C[C@@H]1CN([C@@H](C)CO)C(=O)Cc2cc(NC(=O)Nc3ccc(F)cc3)ccc2O[C@@H]1CN(C)Cc1ccc(C(=O)Nc2ccccc2N)cc1	113.3*	1.5	·
O=c1[nH]c2ccc(Cl)cc2c2oc(-c3ccccc3)nc12	13.8	10.4	-22.8
CCn1c(SCC(=O)Nc2ccccc2OC)nnc1-c1ccncc1	-0.5	-0.6	·
C[C@@H]1CN([C@H](C)CO)C(=O)Cc2cc(NS(=O)(=O)c3ccc(F)cc3)ccc2O[C@@H]1CN(C)Cc1ccc(C(=O)Nc2ccccc2N)cc1	90.7*	-2.1	·
Cc1cc(O)c2c(c1)C(=O)c1cc(OC3OC(COC(=O)CC(=O)O)C(O)C(O)C3O)cc(O)c1C2=O (configuration not stated)	-4.3	2.6	-11.2
CC(C)(C)C1CCc2c(sc(NC(=O)CSc3n[nH]c(-c4ccco4)n3)c2C#N)C1 (configuration not stated)	15.5	·	·
C[C@@H]1CN([C@H](C)CO)C(=O)c2cccc(NC(=O)CCCCCC(=O)Nc3ccccc3N)c2O[C@H]1CN(C)Cc1ccc2c(c1)OCO2	122.5*	-0.2	·
Cn1c(SCC(=O)c2ccc(Cl)cc2Cl)nnc1-c1cccnc1	18.1	·	·
Cc1cc2ncn(CC(O)COc3ccc(N)cc3)c2cc1C (configuration not stated)	23.6	·	·
O=C1C(Cc2ccc(-c3nn[nH]n3)cc2)=C(c2ccccc2)S(=O)(=O)c2ccccc21	43.3	3.2	106.7*
CCC(Sc1nnc(N)s1)C(=O)Nc1c(C)cccc1C (configuration not stated)	-0.5	0.3	·
N#C/C(=C/c1ccc(O)c(O)c1)C(=O)OC/C=C/c1ccccc1	99.2*	·	?
C[C@@H]1CN([C@@H](C)CO)C(=O)c2cccc(NS(=O)(=O)c3ccc(Cl)cc3)c2O[C@@H]1CN(C)S(=O)(=O)c1cccs1	84.8*	-4.2	-46.4
O=C(O)CCC(=O)Nc1ccc(Cc2ccncc2)cc1	-16.2	0.8	-14.7
C[C@H]1CN([C@@H](C)CO)C(=O)Cc2cc(NC(=O)CCC(F)(F)F)ccc2O[C@H]1CN(C)Cc1ccc(-c2ccccc2)cc1	30.9	·	16.1
C[C@H]1CN([C@@H](C)CO)C(=O)c2cc(NC(=O)Nc3ccc(C(F)(F)F)cc3)ccc2O[C@H]1CN(C)C(=O)Nc1ccc2c(c1)OCO2	42.3	-1.5	12.4
C[C@H](CO)N1C[C@H](C)[C@H](CN(C)S(=O)(=O)c2cccs2)Oc2c(NC(=O)C3CC3)cccc2C1=O	-4.0	·	84.9*
C[C@@H]1CN([C@@H](C)CO)C(=O)c2cc(NC(=O)Nc3ccc(F)cc3)ccc2O[C@H]1CN(C)Cc1ccccc1	17.4	1.5	·
COc1cc2occ(-c3ccc(O)cc3)c(=O)c2c(OC)c1O	12.5	·	24.3
OCCN(CCO)Cc1ccc(Cl)cc1	13.6	0.7	·
C[C@@H]1CN([C@H](C)CO)C(=O)c2cc(NC(=O)Nc3ccc(C(F)(F)F)cc3)ccc2O[C@@H]1CN(C)C(=O)Nc1ccc2c(c1)OCO2	95.3*	-1.2	4.4
SMILES	NOMO-1 viab	PD-1 reverse act	Shh pathway inh
CC(C)(C)c1ccc(-c2n[nH]c(S(C)(=O)=O)c2C#N)cc1	17.8	-0.9	·
NC(=O)CSc1nnc(-c2cccs2)n1-c1ccccc1	0.4	·	·
C[C@H]1CN([C@@H](C)CO)C(=O)c2cccc(NS(=O)(=O)c3ccccc3)c2O[C@@H]1CN(C)Cc1ccc(Cl)c(Cl)c1	7.2	0.1	1.9
CCN(CC)CCSc1nnc2c3cc(C)ccc3n(C)c2n1	16.9	0.0	·
C[C@H]1CN([C@@H](C)CO)C(=O)c2cc(NS(=O)(=O)c3ccc(F)cc3)ccc2O[C@H]1CN(C)Cc1ccc(C(=O)Nc2ccccc2N)cc1	?	-0.4	·
CC(C)=CCc1c(O)c(CC=C(C)C)c2c(c1O)C(=O)CC(c1ccc(O)cc1O)O2 (configuration not stated)	116.4*	-1.9	-1.6
COC(=O)CSc1nnc(-c2sc3ccccc3c2Cl)n1-c1ccccc1	29.5	-0.8	·
O=c1cc(CSc2cccc3cccnc23)c2ccc(O)cc2o1	110.4*	-5.7	7.0
C[C@H]1CN([C@@H](C)CO)C(=O)c2cccc(NC(=O)Nc3cccc4ccccc34)c2O[C@H]1CN(C)Cc1ccc(Cl)c(Cl)c1	?	·	5.1
C[C@@H]1CN([C@H](C)CO)C(=O)c2cc(NC(=O)Nc3ccc(C(F)(F)F)cc3)ccc2O[C@H]1CN(C)S(=O)(=O)c1cccs1	45.3	-7.1	·
C[C@H](CO)N1C[C@H](C)[C@H](CN(C)CC2CCCCC2)Oc2c(NC(=O)c3nc4ccccc4s3)cccc2C1=O	?	-4.9	17.7
O=C(O)C(Cc1ccsc1)c1ccccc1 (configuration not stated)	-10.0	1.0	·
COc1ccc(S(=O)(=O)Nc2cccc3c2O[C@@H](CN(C)Cc2ccc(C(=O)Nc4ccccc4N)cc2)[C@H](C)CN([C@@H](C)CO)C3=O)cc1	55.2	1.2	·
C[C@@H]1CN([C@H](C)CO)C(=O)c2cccc(NS(=O)(=O)c3ccc(Cl)cc3)c2O[C@H]1CN(C)Cc1ccc(C(=O)Nc2ccccc2N)cc1	66.7	-1.0	·
COCCNS(=O)(=O)c1ccc(Cl)c(Cl)c1OC	-1.2	1.2	·
O=C(CSc1n[nH]c(-c2ccc(Cl)cc2)n1)Nc1cccc(Br)c1	6.3	-3.8	·
C[C@@H]1CN([C@H](C)CO)C(=O)Cc2cc(NC(=O)CCC(F)(F)F)ccc2O[C@H]1CN(C)Cc1ccc(Oc2ccccc2)cc1	93.8*	-4.0	-22.0
CC(C)CCNC(=O)c1cccc2c1-c1ccccc1C2=O	19.6	-0.4	26.2
C[C@@H]1CN([C@@H](C)CO)C(=O)c2cc(NC(=O)Nc3ccc4c(c3)OCO4)ccc2O[C@H]1CN(C)Cc1ccc(Cl)c(Cl)c1	94.7*	-0.6	38.3
c1ccc2[nH]c(SCCSc3nc4ccccc4[nH]3)nc2c1	83.3*	0.7	·
C[C@@H]1CN([C@@H](C)CO)C(=O)Cc2cc(NC(=O)Nc3ccc(F)cc3)ccc2O[C@@H]1CN(C)Cc1ccc(C(F)(F)F)cc1	113.2*	-6.0	22.1
C[C@@H]1O[C@@H](OC[C@H]2O[C@@H](Oc3ccc(O)cc3)[C@H](O)[C@@H](OC(=O)c3ccc(O)cc3)[C@@H]2O)[C@H](O)[C@H](O)[C@H]1O	-5.3	0.7	-47.5
COC(=O)c1ccccc1NC(=O)C1=C(C)NC(=S)NC1c1cc(Cl)cc(OC)c1OC(C)C (configuration not stated)	21.2	-4.0	·
Cc1ccc(S(=O)(=O)N2C(=O)CCC2C(=O)Nc2ccc(Cl)c(Cl)c2)cc1 (configuration not stated)	28.1	0.3	·
Cc1cc(C)n(CC(O)Cn2c3ccccc3c3ccccc32)c(=O)n1 (configuration not stated)	-9.6	·	·
CCOC(=O)c1ccc(SC)cc1OC	3.3	-0.6	-25.9
CC(C)(C)C(/C=C/c1ccc(Cl)cc1Cl)n1nnnc1C(C)(C)N1CCOCC1 (configuration not stated)	25.8	-0.6	21.0
CC(=O)O[C@@H]1[C@@H](O)[C@@H](O)[C@H](Oc2c(-c3ccc(O)cc3)oc3cc(O[C@@H]4O[C@@H](C)[C@H](O)[C@@H](O)[C@H]4O)cc(O)c3c2=O)O[C@H]1C	·	·	-7.7
COc1ccccc1NC(=O)C1CCCN(S(=O)(=O)c2cc(Cl)ccc2Cl)C1 (configuration not stated)	11.2	·	·
COc1ccc(NC(=O)Nc2ccc3c(c2)C(=O)N([C@@H](C)CO)C[C@H](C)[C@H](CN(C)Cc2ccc4c(c2)OCO4)O3)cc1	98.0*	0.6	-34.2
